ALR H2O2 inh = inhibitors of human sulfhydryl oxidase ALR. P55789. purified ALR, DTT oxidation, H2O2 HRP-luminol luminescence. inhibition, % (concentration not given with the values). 290,000 tested, 3.8% active. AID 485317;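 active = mean replicate inhibition above about 79%, with every replicate also reaching it, limit read from the data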
CDK5 inh = inhibitors of human CDK5/p35 kinase; Q00535+Q15078; AID 488839; 330,000 tested, 0.01% active; Recombinant CDK5/p35, ADP-Glo luminescence, 60 min; inhibition, % at 10 µM;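 active = highest replicate inhibition of at least 50% and at least 75% of replicates reaching 50%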;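 note: plate controls were DMSO neutral control for no effect and GW8510 at 10 µM for full effect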
Casp6 inh = blocks human caspase-6 cleavage activity | P55212 | purified caspase-6, Z-VEID-R110 cleavage fluorescence | inhibition, % at 12.5 µM | 350,000 tested, 0.53% active | AID 686996;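 active = mean inhibition across replicates at least about 35%, with every replicate also reaching that limit, limit read from the data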;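 note: 0% = median of neutral control wells and 100% = no fluorescence left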
NSD2 HMT inh = blocks human histone methyltransferase NSD2; 310,000 tested, 0.54% active; O96028; inhibition, % at 12.5 µM; NSD2 peptide methylation, AlphaScreen, 120 min; in the data active = inhibition above about 50%
Target sequence (O96028 whole entry, looked up): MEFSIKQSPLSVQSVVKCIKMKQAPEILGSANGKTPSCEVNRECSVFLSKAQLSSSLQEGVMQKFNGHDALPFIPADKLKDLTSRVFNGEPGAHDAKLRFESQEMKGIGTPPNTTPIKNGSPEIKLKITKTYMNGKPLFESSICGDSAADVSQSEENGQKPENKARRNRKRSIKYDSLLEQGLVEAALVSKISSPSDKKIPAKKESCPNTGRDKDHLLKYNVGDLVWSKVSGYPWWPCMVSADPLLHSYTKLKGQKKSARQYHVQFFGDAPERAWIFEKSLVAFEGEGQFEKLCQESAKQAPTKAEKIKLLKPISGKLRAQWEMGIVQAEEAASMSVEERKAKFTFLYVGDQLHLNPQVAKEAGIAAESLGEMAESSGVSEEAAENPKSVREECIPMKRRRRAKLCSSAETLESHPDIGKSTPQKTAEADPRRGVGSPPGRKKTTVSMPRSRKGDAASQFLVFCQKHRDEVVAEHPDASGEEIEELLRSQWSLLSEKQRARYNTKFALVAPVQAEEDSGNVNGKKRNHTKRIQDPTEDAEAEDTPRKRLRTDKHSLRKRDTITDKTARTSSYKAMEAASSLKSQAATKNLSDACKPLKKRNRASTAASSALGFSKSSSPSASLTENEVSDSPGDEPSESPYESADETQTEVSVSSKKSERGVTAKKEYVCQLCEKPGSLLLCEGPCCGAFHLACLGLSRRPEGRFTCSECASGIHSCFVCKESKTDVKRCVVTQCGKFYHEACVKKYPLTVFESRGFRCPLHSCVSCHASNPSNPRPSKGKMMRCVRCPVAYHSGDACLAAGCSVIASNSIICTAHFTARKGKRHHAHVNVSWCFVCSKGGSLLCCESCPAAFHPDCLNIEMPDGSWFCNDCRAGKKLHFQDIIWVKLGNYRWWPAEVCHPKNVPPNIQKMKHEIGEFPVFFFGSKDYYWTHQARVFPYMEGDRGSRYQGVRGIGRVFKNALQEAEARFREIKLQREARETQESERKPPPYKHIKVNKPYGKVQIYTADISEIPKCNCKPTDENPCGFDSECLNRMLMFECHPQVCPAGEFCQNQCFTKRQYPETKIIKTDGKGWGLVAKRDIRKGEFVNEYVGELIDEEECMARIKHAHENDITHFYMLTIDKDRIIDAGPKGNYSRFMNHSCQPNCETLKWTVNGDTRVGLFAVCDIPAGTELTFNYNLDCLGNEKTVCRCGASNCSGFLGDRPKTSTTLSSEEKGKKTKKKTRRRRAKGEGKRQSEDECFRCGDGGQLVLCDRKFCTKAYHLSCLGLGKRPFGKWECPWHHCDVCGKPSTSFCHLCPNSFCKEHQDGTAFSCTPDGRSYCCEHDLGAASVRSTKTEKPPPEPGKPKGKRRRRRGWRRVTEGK
N-glyco inh = N-linked glycosylation inhibition. AID 588692. 360,000 tested, 0.23% active. reporter increase, % at 12.5 µM. D54 ERlucT glycosylation luciferase reporter, 24 h; percent of 100 nM tunicamycin response;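 active = mean luciferase reporter signal, scaled so untreated is 0 and the glycosylation-blocking control 100, at or above a set limit in every replicate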;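 note: luciferase carries N-glycosylation sites so blocking glycosylation raises the light; 0% = median of neutral control wells and 100% = median of 100 nM tunicamycin wells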
Mot1-301 SUMO = inhibitors of SUMOylation pathway: yeast Mot1-301 growth rescue | S. cerevisiae Mot1-301 growth rescue, ATP luminescence, 38.5C; percent above DMSO median, 100 means doubled | growth rescue, % at 18.8 µM | 320,000 tested, 1% active | AID 2716;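 active = every valid replicate shows activation above 250% relative to neutral control wells; inactive = the rest, any valid replicate at or below 250%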;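 note: OY570 slx delta 5 strain wells were the positive control but not used for scaling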
Mot1 SUMO dose = yeast SUMO pathway inhibition in dose response. growth activity, percent, % at 42 µM. 2,300 tested, under 10 active. AID 493004. shares compounds with Mot1-301 SUMO. S. cerevisiae Mot1-301 galactose growth, ATP luminescence, 24 h; -100 = growth of slx-deleted rescue strain;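 active = Signal drops as the depositor expects, and the fitted half-maximal dose is no more than ten times the top valid tested dose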;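 note: more negative values mean stronger growth rescue toward the control strain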
Starred values were filed as active, the others as inactive; ! = not confirmed by another sample. Rows were chosen to be rich in hits. Some 3.9% of all compounds tested hit in one or more screens of this group.

NC(=O)c1ccccc1NC(=O)c1ccc2c(c1)OCO2 was read as ALR H2O2 inh -3, CDK5 inh 0, Casp6 inh -1, NSD2 HMT inh -2, N-glyco inh -2, Mot1-301 SUMO 700* and Mot1 SUMO dose -1.
O=C(C1CCC1)N1CC2(C1)[C@@H](c1ccccc1)[C@@H](CO)N2Cc1nccs1 was read as Casp6 inh 2.
`CCOC(=O)C1=C(C)Nc2ncnn2C1/C=C/c1ccccc1` (configuration not stated) gave ALR H2O2 inh -5, CDK5 inh 0, NSD2 HMT inh -2, N-glyco inh 11, Mot1-301 SUMO 613* and Mot1 SUMO dose 0.
`COc1ccccc1N1CCN(CCCCN2C(=O)C3CCCN3C2=O)CC1` (configuration not stated) gave CDK5 inh -1, Casp6 inh -11, NSD2 HMT inh -3 and N-glyco inh 1.
O=[N+]([O-])c1cc([N+](=O)[O-])c2cc3ccccc3nc2c1 was read as ALR H2O2 inh -19, CDK5 inh 3, Casp6 inh 1, NSD2 HMT inh 6, N-glyco inh inconclusive, Mot1-301 SUMO 468* and Mot1 SUMO dose -1.
Screening Cc1ccc(NS(=O)(=O)c2cc(C(=O)Nc3cccc([N+](=O)[O-])c3)ccc2C)cc1 returned ALR H2O2 inh -8, CDK5 inh 0, Casp6 inh -2, NSD2 HMT inh -1, N-glyco inh -7, Mot1-301 SUMO 476* and Mot1 SUMO dose 1.
For CCCN1[C@@H]2Cn3c(ccc(C4=CCCCC4)c3=O)[C@H]1[C@@H](C(=O)N1CCOCC1)[C@@H]2CO the results were Casp6 inh 2.
For C[C@@H]1CN([C@H](C)CO)C(=O)c2cccc(NS(=O)(=O)c3cn(C)cn3)c2O[C@@H]1CN(C)C(=O)Nc1ccc2c(c1)OCO2 the results were Casp6 inh -1.
`Cc1ccc(NC2CCCN(C(=O)c3ccc(-n4ccnc4)cc3)C2)cc1C` (configuration not stated) gave ALR H2O2 inh 62, CDK5 inh 0, Casp6 inh 3, NSD2 HMT inh 3, N-glyco inh 1 and Mot1-301 SUMO -3.
For CC(=O)n1c(-c2ccccc2)c(CO)c2ccccc21 the results were ALR H2O2 inh 21, CDK5 inh 1, Casp6 inh -3, N-glyco inh 1 and Mot1-301 SUMO 1.
C/C=C/c1cnc2c(c1)C(=O)N([C@H](C)CO)C[C@@H](C)[C@@H](CN(C)C(=O)Cc1ccccn1)O2 was read as Casp6 inh -1.
For CCOC(=O)C1=C[C@]2(CC)CCCN3CCc4c(n1c1ccccc41)[C@@H]32 the results were CDK5 inh 0, Casp6 inh -2, N-glyco inh -1, Mot1-301 SUMO 617*! and Mot1 SUMO dose 0.
COc1ccccc1NC(=O)CN(c1ccc(C)cc1)S(=O)(=O)c1c(C)n[nH]c1C was read as ALR H2O2 inh 3, CDK5 inh -4, NSD2 HMT inh -3, N-glyco inh 1, Mot1-301 SUMO 981* and Mot1 SUMO dose 1.
Screening CC(C)NC(=O)N(C)C[C@@H]1Oc2cc(-c3ccncc3)ccc2S(=O)(=O)N([C@@H](C)CO)C[C@H]1C returned Casp6 inh -1.
NCC[C@@H]1CC[C@@H](NC(=O)Nc2ccc(F)cc2)[C@@H](CO)O1 was read as Casp6 inh 0.
`C[C@H]1CN([C@@H](C)CO)C(=O)c2cc(-c3ccc(F)cc3)cnc2O[C@H]1CN(C)C(=O)Nc1ccccc1F` gave Casp6 inh -1.
CC(C)(C)c1cc(NCCCn2ccnc2)n2ncc(-c3ccc(Cl)cc3)c2n1 was read as ALR H2O2 inh -2, CDK5 inh -1, NSD2 HMT inh -4, N-glyco inh -9, Mot1-301 SUMO 622* and Mot1 SUMO dose -1.
`C[C@H]1CN=C(Nc2ccccc2)N1CCC1CCCC1` gave ALR H2O2 inh -2, CDK5 inh -2, Casp6 inh -5, N-glyco inh -2, Mot1-301 SUMO 921* and Mot1 SUMO dose 0.
Screening CCC(C)(C)NC(=O)C(c1ccc(C)cc1)N(CC1CCCO1)C(=O)CNC(=O)c1cccs1 (configuration not stated) returned ALR H2O2 inh -7, CDK5 inh 3, N-glyco inh 0, Mot1-301 SUMO 688* and Mot1 SUMO dose 0.
For O=C(N[C@@H]1CC[C@H](CCNS(=O)(=O)c2ccc(Cl)cc2)O[C@H]1CO)c1cccnc1 the results were Casp6 inh 3.
Cc1noc(C)c1S(=O)(=O)Nc1ccc2c(c1)C(=O)N([C@H](C)CO)C[C@@H](C)[C@@H](CN(C)S(=O)(=O)c1cccs1)O2 was read as Casp6 inh 1.
`CCOc1ccc(C(=O)NC(=S)N(Cc2ccccc2)Cc2ccccc2)cc1` gave ALR H2O2 inh -24, CDK5 inh -1, Casp6 inh -1, NSD2 HMT inh -1, N-glyco inh -1 and Mot1-301 SUMO 20.
For Oc1ccccc1-c1cc(C(F)(F)C(F)F)[nH]n1 the results were ALR H2O2 inh 70, CDK5 inh 8, N-glyco inh 1, Mot1-301 SUMO 872* and Mot1 SUMO dose 1.
`O=C(OCC(=O)N1CCN(Cc2ccccc2)CC1)c1ccc(Cl)cc1` gave ALR H2O2 inh -1, CDK5 inh 1, Casp6 inh -3, NSD2 HMT inh 0, N-glyco inh 0, Mot1-301 SUMO 450* and Mot1 SUMO dose 1.
`N#C/C(=C\c1cc([N+](=O)[O-])c(N2CCOCC2)cc1N1CCOCC1)c1nc2ccccc2[nH]1` gave ALR H2O2 inh 4, CDK5 inh 0, NSD2 HMT inh -2, N-glyco inh -2, Mot1-301 SUMO 361* and Mot1 SUMO dose 1.
For Cc1ccc(N(C(=O)CNC(=O)c2ccco2)C(C(=O)NC2CCCCC2)c2cccnc2)cc1C (configuration not stated) the results were ALR H2O2 inh 2, CDK5 inh 0, Casp6 inh 2, NSD2 HMT inh 4, N-glyco inh 1 and Mot1-301 SUMO -2.
O=S1(=O)CC(N2CCCCC2)C(N2CCCCC2)C1 (configuration not stated) was read as ALR H2O2 inh -1, CDK5 inh 0, NSD2 HMT inh -6, N-glyco inh 1, Mot1-301 SUMO 366* and Mot1 SUMO dose 0.
